Screening data (PubChem BioAssay)
HT1080NT lethal – kills 2HG-producing HT-1080-NT fibrosarcoma cells | HT-1080-NT fibrosarcoma viability, CellTiter-Glo ATP luminescence, 48 h | Potency, µM (doses to about 46.1 µM), inactives show at the highest dose activity, negative = less viability, most hits filed as cytotoxic | 360,000 compounds, 1.6% hits | AID 686970;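 note: NT is the 2HG producing partner of a matched IDH1 knockdown line; 0% = DMSO-treated cells and -100% = media-only wells without cells; nearly all actives have a fitted effect of over 55% in size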
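Read-out is CellTiter-Glo luminescence after 10 minutes at room temperature, following 48 hours' compound treatment of HT-1080-NT cells (750 cells/well, RPMI, 5% FBS, 37 degrees C).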
KB-V1 MDR tox – KB-V1 MDR subline cytotoxicity. Potency, µM (top dose mostly 46.1 µM), hits mostly cytotoxic. 400,000 compounds, 3.4% hits. KB-V1 MDR cells viability, CellTiter-Glo, 72 h; note: nearly all actives have a fitted effect of over 60% in size
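Following 72 h at 37 degrees C with compound, KB-V1 cell viability was read by CellTiter-Glo luminescence, medium being phenol-red-free DMEM plus 10% FBS; concentration-response parameters came from normalized, curve-fitted qHTS data.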
HT1080 IDH1KD tx – HT-1080 IDH1 knockdown cell toxicity (counter line). HT-1080 IDH1 knockdown viability, ATP luminescence, 48 h. Potency, µM (highest dose often 46.1 µM), without a hit: at the top dose activity, negative = toxicity, usual class: cytotoxic. 360,000 compounds, 2% hits. AID 686971;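 note: 0% = DMSO wells and -100% = cell-free medium wells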
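Viability of IDH1-knockdown HT-1080 fibrosarcoma cells was assessed by CellTiter-Glo after 48 h at 37 °C with titrated compound; concentration-effect curves were classified by fit quality and response size.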
KB-3-1 cytotox – kills parental KB-3-1 adenocarcinoma cells | 400,000 compounds, 1.4% hits | Potency, µM (top dose mostly 46.1 µM), hits mostly cytotoxic | KB-3-1 viability, CellTiter-Glo ATP luminescence, 72 h | AID 1347075; note: nearly all actives have a fitted effect of over 60% in size
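Parental KB-3-1 viability, qHTS format: 72 h compound exposure, 37 °C; CellTiter-Glo; media-only wells and DMSO plates as controls; concentration-effect fits on corrected data.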
* = called active by the depositor; i = inactive; ? = inconclusive; · = no result given; [ ] = dose if it differs, or a comment. Hits are enriched below; roughly 5.7% of the tested compounds scored in any of these assays. Calls come from the whole dose curve; as a rule, active = well fitted curve in the direction sought with a large enough effect; inconclusive = small, poorly fitted or top-dose-only effect, or another doubt; inactive = no such curve, though single readings can be large; an effect the other way counts as inactive or inconclusive. Unless noted, % is set by controls: 0 for no effect and ±100 for the full control effect; potency is the fitted concentration of half-maximal effect.

SMILES	HT1080NT lethal	KB-V1 MDR tox	HT1080 IDH1KD tx	KB-3-1 cytotox
O=C(Nc1ccc2c(c1)OCCO2)C(C1CC1)n1c(=O)c(-c2cc3ccccc3[nH]2)nc2ccccc21 (configuration not stated)	?	?	?	i
Cc1cc(NC(=O)c2noc3c2CCCC3)nn1Cc1ccc(Cl)cc1	-15%	18µM*	-10%	?
CCCCCC(O)(c1ccc(OCC)cc1)C(CN1CCOCC1)c1ccccc1 (configuration not stated)	?	?	16µM*	?
S=C(Nc1cc(Cl)cc(Cl)c1)NC1CCN(Cc2ccccc2)CC1	16µM*	?	?	?
COc1ccc(C(=O)NC(=S)Nc2ccccc2N2CCOCC2)cc1Br	5%	16µM*	5%	i
COC(=O)c1ccc(CN2C(=O)NC(Cc3c[nH]c4ccccc34)C2=O)cc1 (configuration not stated)	-16%	18µM*	-7%	i
Cc1ccc(-c2nc(CSCC(=O)Nc3cc(C)on3)c(C)o2)cc1	10%	23µM*	-5%	i
CCOc1ccc2c(c1)OC(c1ccc(C)cc1)(C(F)(F)F)NC2=O (configuration not stated)	?	1.3µM*	2.3µM*	i
Cc1cccnc1C(NC(=O)C1CCN(Cc2ccccc2)CC1)c1ccc(F)cc1 (configuration not stated)	-37%	?	-28%	?
CCOc1ccccc1NC(=O)CSc1ncc2c(n1)-c1ccccc1N(CC)S2(=O)=O	·	i	·	i
C=CCN1/C(=C(\C#N)C2=NS(=O)(=O)c3ccccc32)N(C)c2ccccc21	13µM*	i	7.1µM*	i
O=C(NC(c1ccc(F)cc1)c1ccc2ccccc2n1)C1CCN(CCOc2ccc(Cl)cc2)CC1 (configuration not stated)	?	?	21µM*	?
COc1ccc(CN(C)C[C@@H]2OCCCC[C@H](C)Oc3ccc(NC(=O)Nc4ccc(F)cc4)cc3C(=O)N([C@H](C)CO)C[C@H]2C)cc1	21µM*	i	?	?
O=c1[nH]c2ccc(NCc3ccc(-c4cccc(Cl)c4)o3)cc2[nH]1	·	i	·	i
CCOC(=O)C1=C(COC(=O)c2cc(S(=O)(=O)N(C)C)ccc2C)NC(=O)NC1C (configuration not stated)	-3%	23µM*	-1%	i
COc1ccc(-c2nc3ccc(NC(C)=O)cc3c(=O)n2Cc2cccc(Cl)c2)cc1COc1ccc(NC(C)=O)cc1	-21%	·	-14%	·
Cc1cc(C)cc(NC(=O)c2cc(S(=O)(=O)N3CCC(C)CC3)cn2C)c1	·	i	·	i
O=C(Oc1cccc2cccnc12)c1ccc2c(c1)OCCO2	23µM*	?	?	i
O=C(c1cnn(-c2ccccc2)c1)c1cc(Br)ccc1O	12%	?	10%	i
CCOC(=O)c1[nH]c(C)c(C(=O)OC(C)C(=O)Nc2ncc(Cl)cc2Cl)c1C (configuration not stated)	-24%	13µM*	-29%	?
COc1ccc(CCN2C(=O)NC(NC(=O)CCc3ccccc3)(C(F)(F)F)C2=O)cc1OC (configuration not stated)	6%	21µM*	1%	i
O=C(NCCS(=O)(=O)N1CCN(c2ccccc2F)CC1)c1ccc(Cl)cc1	0%	?	2%	i
CC(C)c1ccc(OCC(=O)Nc2c(C(=O)c3ccc(F)cc3)oc3ccccc23)cc1	·	i	·	i
O=C(NCCCN1CCCC1)c1ccc2c(Cl)c3c(nc2c1)CCCC3	18µM*	?	23µM*	i
CCOc1ccc(CCNC(=O)c2ccc(CS(=O)(=O)Cc3ccccc3Cl)o2)cc1OCC	·	?	·	i
SMILES	HT1080NT lethal	KB-V1 MDR tox	HT1080 IDH1KD tx	KB-3-1 cytotox
Cc1cc(C)c(S(=O)(=O)N2CCCCC2CCNC(=O)C(=O)NCc2cccnc2)c(C)c1 (configuration not stated)	0%	8.2µM*	8%	i
CCOC(=O)c1ccc(NC(=O)c2c(NCc3cccs3)sc3c2CCCCC3)cc1	·	i	·	i
COc1cccc(NC(=O)C(CCSC)NC(=O)C2CCC(C)CC2)c1 (configuration not stated)	·	i	·	i
CCOc1ccc(-c2nc(N)ncc2Oc2ccc(OC)cc2)c(O)c1	23µM*	?	?	i
CC(C)c1ccc(S(=O)(=O)N2CCN(Cc3cccc(F)c3)CC2)cc1	·	i	·	i
CCOc1ccc(S(=O)(=O)N2CCN(C(=O)c3ccc(Cl)c(S(=O)(=O)N4CCOCC4)c3)CC2)cc1	-2%	i	0%	i
CCOC(=O)c1ccc2c(c1)N(CC(=O)Nc1ccc(C)cc1C)C(=O)c1ccccc1S2	·	i	·	i
COc1ccc(N2CCN(C(=O)CN(Cc3ccccc3)S(C)(=O)=O)CC2)cc1	3%	i	4%	i
CCC1CCc2nc3sc(C(=O)Nc4cccc(F)c4)c(N)c3cc2C1 (configuration not stated)	·	i	·	i
O=C(N/N=C\c1cc(Cl)ccc1O)c1ccc(S(=O)(=O)N2CCCCC2)cc1	7.3µM*	?	2.3µM*	?
CCc1cccc(NC(=O)c2cc3c(=O)[nH]c4ccccc4c3n2C)c1	·	i	·	i
COc1cccc(C(N)c2nc(-c3csc4ccccc34)cs2)c1 (configuration not stated)	?	8.2µM*	?	7.3µM*
COc1ccc(N2CCOCC2)c(NC(=O)COc2cccc(C)c2)c1	6%	13µM*	0%	i
O=C(CSc1nnnn1-c1ccccc1)N1CCc2ccccc2C1	5%	15µM*	3%	i
Nc1cccc2nc3ccccc3cc12	18µM*	i	13µM*	?
O=c1oc2ccccc2cc1-c1cn2cc(Cc3ccc(F)cc3)sc2n1	·	i	·	0.58µM*
O=C(CSc1nc2ccccc2[nH]1)N1c2ccccc2Sc2ccccc21	0%	12µM*	0%	i
COc1ccccc1NS(=O)(=O)c1cccc(C(=O)N2CCCC2)c1	3%	?	9%	i
COc1ccc(-n2cc(C(=O)c3cc(Cl)ccc3O)cc(C#N)c2=O)cc1	-25%	i	-25%	i
O=C(/C=C/Nc1ccc([N+](=O)[O-])cc1Br)c1cccc2ccccc12	-4%	i	1%	23µM*
CCc1nnc(NC(=O)c2nc(Cl)ccc2Cl)s1	29%	?	28%	i
CN(CC(=O)NCc1ccco1)C(=O)C1CC(=O)N(c2ccc3c(c2)OCCO3)C1 (configuration not stated)	-1%	i	-1%	i
CCOC(=O)c1nc(Nc2ccc(C)cc2)c2ccccc2n1	-21%	?	-21%	i
CCOC(=O)c1ccc(NC(=O)c2cc3cc(C)ccc3n2C)cc1	·	i	·	i
O=C1CCn2nc(-c3ccc(Cl)cc3)cc2N1	-2%	?	12%	1.8µM*
COc1cccc(NC(=O)CSc2cc(C)[nH]c(=O)n2)c1	·	i	·	i
CN(C)[C@H]1N(C(=O)c2ccc(Br)cc2)N=C2c3ccccc3S(=O)(=O)N21	-1%	8.2µM*	4%	i
